Measurements reported in PubChem BioAssay.
Calls of active or inactive are those of the source.

Biological target: Homeobox protein Hox-A13 (Mus musculus) (UniProt Q62424)
Experiment: disruptors of Hoxa13 oligonucleotide interaction – biochemical, fluorescence polarization, labeled oligonucleotide, primary screen (AID 1185)
Conditions: Hoxa13:DNA binding, 15 min, higher = more signal, called active from +8 up or from −8 down

Chain of Homeobox protein Hox-A13 (Mus musculus) (Q62424 whole entry, looked up): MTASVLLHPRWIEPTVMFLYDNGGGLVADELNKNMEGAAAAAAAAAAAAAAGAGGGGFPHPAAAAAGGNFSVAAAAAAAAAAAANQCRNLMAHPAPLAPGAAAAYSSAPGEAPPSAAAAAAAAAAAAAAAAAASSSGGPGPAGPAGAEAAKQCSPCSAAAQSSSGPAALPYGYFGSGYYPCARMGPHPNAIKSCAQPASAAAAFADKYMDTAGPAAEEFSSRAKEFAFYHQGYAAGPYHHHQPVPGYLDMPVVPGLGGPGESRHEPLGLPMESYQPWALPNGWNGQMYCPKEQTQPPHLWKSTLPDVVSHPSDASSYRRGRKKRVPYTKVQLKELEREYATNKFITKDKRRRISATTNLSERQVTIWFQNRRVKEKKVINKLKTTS

z-score, inactive:
CCc1cc2c(nc1CC)CCN(CCC(C)=NO[C@H](C)c1cn([C@@H]3COC[C@H]3O)nn1)C2 -1.7
CCO[C@H](c1cc(OC)cc([N+](=O)[O-])c1OC)[C@H](C)C=CCC(=O)OC -0.64
CC(CCN1CCCCc2nc(C)c(C)cc21)=NO[C@H](C)c1cn([C@H](CO)Cc2ccccc2)nn1 -5.13
CC(C)CCN1CCc2nc(COc3ccccc3)c3c(c2C1)CO[C@@H](C)C3 -5.02
CCOC(=O)NN=C1C[C@@H](O)[C@@H](O)[C@@H]2[C@@H]3C(=O)N([C@@H](C)c4ccccc4)C(=O)[C@@H]3CC[C@@H]12 -1.84
CC(=O)OC[C@H]1OC(ON=CC[C@@H]2C=C[C@H](OC(C)=O)[C@@H](COC(C)=O)O2)[C@H](OC(C)=O)[C@@H](OC(C)=O)[C@@H]1OC(C)=O (stereo partly specified) -2.22
Cc1ccc(S(=O)(=O)N[C@@H]2COC(=O)[C@@H](C)COC(=O)CC=C[C@H]2C)cc1 -0.0483
COc1cccc([C@H]2Oc3ccc(OC)cc3C(=NOC[C@@H](O)[C@H]3O[C@@H]4OC(C)(C)O[C@@H]4[C@H]3O)[C@@H]2O)c1 -3.04
CC(C)(C)N1C(=O)[C@H]2[C@H]3[C@H](O)[C@H](O)CC(=O)[C@H]3CC[C@H]2C1=O 0.117
C[C@@H]1CC[C@H]2C(=O)O[C@@H](Cc3ccccc3)CN2[C@H]1c1ccc(Br)cc1 -1.7
COC(=O)[C@H](C)NC(=O)CCC1CC(OC(=O)NCc2cccc3ccccc23)CC2(CCCC(COC(=O)NCC(c3ccccc3)c3ccccc3)O2)O1 (stereo partly specified) -4.01
